Most compounds without a hit are left out; they make up all but 12% or so of the library.
BAZ2B block: BAZ2B (human) inhibition; Q9UIF8; Potency, µM (highest dose often 114 µM), for inactives: at the highest dose activity change, negative = inhibition, most hits filed as inhibitors; 360,000 tested, 4.4% active; AlphaScreen BAZ2B-H3K14Ac peptide displacement; AID 504333; note: % is set by controls: 0 for no effect and ±100 for the full control effect; nearly all actives have a fitted effect of over 60% in size
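Compounds, titrated to a top concentration of 110 uM, were incubated 30 min at room temperature with preformed BAZ2B/acetyl-K14 H3 peptide complex (50 nM each). Proximity signal was measured by AlphaScreen after 20 min with beads.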
JMJD2A Tudor inh: blocks the human JMJD2A Tudor domain | AlphaScreen JMJD2A-Tudor / H3K4me3 peptide binding | Potency, µM (doses to about 114 µM), for the others: at the top dose activity change, negative = inhibition, actives largely listed as inhibitors | 390,000 tested, 4.4% active | AID 504339; note: % is set by controls: 0 for no effect and ±100 for the full control effect; nearly all actives have a fitted effect of over 50% in size
Target sequence (O75164 whole entry, looked up, the tested form may be a part): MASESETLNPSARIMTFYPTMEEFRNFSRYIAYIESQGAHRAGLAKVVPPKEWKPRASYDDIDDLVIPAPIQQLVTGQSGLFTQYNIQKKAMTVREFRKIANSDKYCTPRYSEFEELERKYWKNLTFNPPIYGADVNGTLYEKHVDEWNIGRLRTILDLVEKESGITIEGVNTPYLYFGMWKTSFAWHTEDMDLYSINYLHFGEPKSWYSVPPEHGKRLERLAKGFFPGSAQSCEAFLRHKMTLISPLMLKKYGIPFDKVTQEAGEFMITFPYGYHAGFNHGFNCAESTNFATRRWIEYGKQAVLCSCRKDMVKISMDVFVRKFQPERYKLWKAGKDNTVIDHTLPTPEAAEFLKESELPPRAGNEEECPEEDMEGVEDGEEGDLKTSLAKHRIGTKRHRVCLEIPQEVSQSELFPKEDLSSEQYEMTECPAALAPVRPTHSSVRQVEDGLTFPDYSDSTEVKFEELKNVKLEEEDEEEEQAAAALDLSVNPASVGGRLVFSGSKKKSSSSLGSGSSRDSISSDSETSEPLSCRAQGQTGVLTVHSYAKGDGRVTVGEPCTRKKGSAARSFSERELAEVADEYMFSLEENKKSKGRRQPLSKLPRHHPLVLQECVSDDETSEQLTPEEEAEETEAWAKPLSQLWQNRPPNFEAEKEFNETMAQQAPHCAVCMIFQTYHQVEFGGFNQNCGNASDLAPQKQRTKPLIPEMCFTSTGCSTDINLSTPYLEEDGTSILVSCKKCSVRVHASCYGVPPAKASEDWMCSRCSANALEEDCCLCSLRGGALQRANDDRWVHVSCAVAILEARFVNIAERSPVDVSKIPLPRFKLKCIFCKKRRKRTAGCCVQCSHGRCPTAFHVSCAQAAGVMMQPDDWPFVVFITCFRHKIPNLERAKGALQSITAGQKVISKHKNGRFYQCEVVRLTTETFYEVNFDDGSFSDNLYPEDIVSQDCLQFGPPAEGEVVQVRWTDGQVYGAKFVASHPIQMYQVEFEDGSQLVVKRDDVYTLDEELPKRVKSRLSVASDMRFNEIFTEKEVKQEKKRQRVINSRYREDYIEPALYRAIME
G9a block: blocks human histone lysine methyltransferase G9a; 350,000 tested, 8.8% active; Potency, µM (highest dose often 102 µM), for the others: top-dose activity, negative = inhibition, hits mostly inhibitors; Q96KQ7; AID 504332; G9a H3K9 monomethylation, AlphaScreen, 2 h; note: % is set by controls: 0 for no effect and ±100 for the full control effect; nearly all actives have a fitted effect of over 75% in size
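AlphaScreen detection with an anti-monomethyl H3K9 antibody quantified product after a 2 h room-temperature reaction containing 500 nM biotinylated H3K9 peptide, 20 µM SAM and 20 nM enzyme, which had been preincubated 15 min with compound.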
TDP1 block: TDP1 (human) enzyme inhibition | recombinant TDP1, AlphaScreen DNA substrate cleavage | AID 485290 | 350,000 tested, 0.28% active | Q9NUW8 | Potency, µM (top dose mostly 130 µM), without a hit: top-dose activity change, negative = inhibition, hits mostly inhibitors; note: % is set by controls: 0 for no effect and ±100 for the full control effect; nearly all actives have a fitted effect of over 40% in size
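Steps: enzyme plus compound, 15 min RT; add biotin/phosphotyrosine-FITC oligonucleotide (15 nM final), react 5 min; add donor/acceptor beads (10 ug/ml final), 10 min; read AlphaScreen. Tdp1 at 1 nM final.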
HP1b binding inh: blocks HP1-beta chromodomain binding to methylated histone tails; P83916; AlphaScreen HP1-beta / biotin-H3K9me3 peptide binding; Potency, µM (highest dose often 114 µM), for the others: at the highest dose activity change, negative = inhibition, most hits filed as inhibitors; 390,000 tested, 0.56% active; note: nearly all actives have a fitted effect of over 70% in size
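HP1-beta protein (50 nM final) preincubated 30 min at room temperature with biotinylated H3(1-18)K9me3 peptide (50 nM) in PBS pH 7.4, 0.01% Tween-20, then compound added for 30 min. AlphaScreen streptavidin donor/nickel chelate acceptor beads (10 ug/mL final), 30 min dark, luminescence read.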
Sfp PPTase inh: inhibitors of Bacillus subtilis Sfp phosphopantetheinyl transferase | Q9F4F7 | Biochemical Sfp PPTase activity, qHTS | Potency, µM, for the others: largest response in the series, negative = inhibition, hits mostly inhibitors | 310,000 tested, 3.5% active | AID 1490;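 note: the enzyme is Sfp with the accession as filed and its product quenches rhodamine fluorescence; 0% = enzyme reaction without inhibitor and -100% = no enzyme wells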
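Compounds were incubated with enzyme (final 15 nM) for 15 min at room temperature before substrate addition started the reaction. Fluorescence at 525 nm excitation, 598 nm emission was recorded immediately and after 30 minutes.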
Starred values were filed as active, the others as inactive; ? = inconclusive; . = no result given; [ ] = remark or other dose. Calls come from the whole dose curve; as a rule, active = well fitted curve in the direction sought with a large enough effect; inconclusive = small, poorly fitted or top-dose-only effect, or another doubt; inactive = no such curve, though single readings can be large; an effect the other way counts as inactive or inconclusive. Potency is the fitted concentration of half-maximal effect.

SMILES	BAZ2B block	JMJD2A Tudor inh	G9a block	TDP1 block	HP1b binding inh	Sfp PPTase inh
Cc1nnc(SCC(=O)c2cc(C)n(-c3ccc4c(c3)OCO4)c2C)s1	44.7µM*	?	?	3.9%	-22.1%	-15.5%
C#CCOCCOCCOCCNc1nc(N2CCN(C(=O)[C@H](CCCCN)n3cc([C@@H](N)C(C)CC)nn3)CC2)nc(N2CCN(C(=O)[C@H](Cc3cc4ccccc4[nH]3)n3cc([C@@H](N)CC(C)C)nn3)CC2)n1 (stereo partly specified)	31.6µM*	35.5µM*	?	5.1%	-11.0%	-12.8%
N#CC(Cc1ccc(O)c(O)c1)C(=O)N1CCc2ccccc21 (stereo unspecified)	.	.	7.08µM*	17.9%[56.1 µM]	.	.
Cc1ccc2c(c1)S/C(=C\c1cccc[n+]1C)N2CCO	-15.7%	?	?	.	11.3%	?
COc1ccc(CNC(=O)CCCC(=O)Nc2cccc(Br)c2)cc1	-16.2%	-5.0%	28.9%[59 µM]	2.8%	45.0%	3.3%
C=CC#CC[N+]1(CC#Cc2ccccc2)CCOCC1	?	39.8µM*	?	5.3%	35.5µM*	?
O=C(OCc1nnc(-c2ccccc2)o1)c1ccc(S(=O)(=O)NCc2ccco2)cc1	79.4µM*	79.4µM*	9.2%[12.7 µM]	-3.4%	?	-20.0%
O=C(CSc1ccc([N+](=O)[O-])cn1)Nc1ccc2c(c1)OCCO2	?	-23.2%	?	5.1%	20.3%	-5.5%
Cc1ccc(CNC(=O)C(=O)Nc2c3c(nn2-c2ccc(F)cc2)CSC3)cc1	-1.0%	-1.0%	15.5%[59 µM]	10.4%	35.2%	.
CCCCCC1(C)NC(=S)N(c2ccccc2)N1 (stereo unspecified)	?	50.1µM*	?	8.6%	-6.9%	39.8µM*
COc1ccc(CNC(=O)COC(=O)CC(NC(N)=O)c2ccc(Cl)cc2)cc1OC (stereo unspecified)	3.6%	-11.1%	18.7%[2.33 µM]	-0.2%[56.1 µM]	38.4%	.
C=Cc1ccc(Cn2c(C(=O)O)c(CNCc3ccc(F)cc3)c3ccc(C)cc32)cc1	-33.2%	-26.2%	?	8.5%	3.9%	.
O=C(O)C(O)C(O)c1nc2ccccc2[nH]1 (stereo unspecified)	-24.2%	-12.0%[11.4 µM]	?	-3.0%	14.8%	8.1%
COc1ccccc1NS(=O)(=O)c1cc(NC(=O)C(C)(C)C)ccc1N1CCOCC1	3.7%	-5.5%	7.0%[0.501 µM]	.	21.9%	.
CCN(CC)c1ccc(C(=O)OCC(=O)NC(C)(C)C)cc1	-9.7%	5.5%	.	0.6%	16.3%	7.0%
NC(=O)c1ccc(NC(=O)CSc2nncn2-c2ccccc2)cc1	-1.6%	-6.0%	22.4µM*	9.2%	21.7%	3.7%
CCOC(=O)[C@H]1[C@H]2COc3ccc(C)cc3[C@@H]2N2C(=O)[C@@H](C)NC(=O)[C@@]12C	9.7%	-17.2%	3.9%[0.501 µM]	-0.2%	30.4%	.
CNc1ccc(Br)cc(C(=O)/C=C/c2ccc3c(c2)OCO3)c1=O	39.8µM*	39.8µM*	10µM*	-9.8%	?	17.8µM*
C/C(=N\NC(=O)c1nnn(-c2nonc2N)c1CN1CCCCC1)c1ccccc1O	44.7µM*	?	11.4%	6.7%	20.8%	3.3%
COc1ccc(-c2csc(Nc3ncccn3)n2)cc1C	9.2%	-12.6%	20.5%	.	17.4%	2.0%
COCCCNC(=O)c1ccc(Cn2c(SCc3cccc(C)c3)nc3cccnc32)cc1	-1.4%	-22.4%	-8.0%[59 µM]	6.2%	-4.2%	.
O=C1CN(C(=O)CSc2nc3ccccc3n2CCc2ccccc2)c2ccccc2N1	-34.4%	-1.1%	10µM*	4.5%	21.7%	-17.4%
COc1ccc(C2NC(=O)c3ccccc3N2)cc1OC (stereo unspecified)	4.3%	14.7%	-14.8%[59 µM]	3.6%	43.7%	21.4%
COc1ccccc1-c1cncnc1NCc1cccnc1	.	.	.	25.1µM*	.	?
Cc1cccc(C)c1Nc1c(-c2ccc(O)cc2)nc2sccn12	39.8µM*	44.7µM*	3.98µM*	8.2%	15.8µM*	.
SMILES	BAZ2B block	JMJD2A Tudor inh	G9a block	TDP1 block	HP1b binding inh	Sfp PPTase inh
COc1ccc(C2Nc3ccccc3C(=O)N2CCc2ccc(Cl)cc2Cl)cc1COc1ccc(NC(C)=O)cc1 (stereo unspecified)	.	?	.	1.3%	.	.
COC(=O)Cc1[nH]c(=S)[nH]c1C(=O)OC	-5.4%	3.16µM*	.	4.1%	6.6%	56.2µM*
Cc1cccc(NC(=O)CSc2nc3ccccc3nc2N2CCC(C)CC2)c1	42.0%	53.3%	118.9%[59 µM]	-1.1%	108.6%	.
CCC1CCCCN1S(=O)(=O)c1ccc(NC(=O)c2cc(=O)c3c(C)cc(C)cc3o2)cc1 (stereo unspecified)	-2.5%	-9.0%	6.1%[59 µM]	-2.5%	19.9%	.
Cn1c(=O)c2c(ncn2CC(=O)OCC(=O)Nc2cc(Cl)ccc2Cl)n(C)c1=O	-20.6%	2.1%	9.5%	-1.1%	39.8%	15.9%
O=C(CSc1ccc2nnc(-c3cccnc3)n2n1)Nc1ccccc1	-10.8%	-23.1%	50.1µM*	6.3%	40.8%	-6.1%
O=C1CN(C(=O)COc2ccc(Cl)cc2)C(c2ccccc2)c2cc(Br)ccc2N1 (stereo unspecified)	-15.6%	-25.3%	-32.2%[59 µM]	5.9%	23.6%	.
S=c1[nH]nc(COc2ccc(Cl)cc2)n1Cc1ccco1	?	?	3.55µM*	-2.5%	?	-4.4%
COc1ccc(/C=C/C(=O)OCC(=O)N2CC(=O)Nc3ccccc32)cc1S(=O)(=O)N1CCOCC1	-11.0%	-18.2%	56.2µM*	-5.0%	39.7%	-1.0%
O=[N+]([O-])c1ccccc1/C=N/N1CCN(Cc2ccccc2)CC1	28.2µM*	25.1µM*	39.8µM*	.	?	7.9%
COC1=C(Nc2ccccc2)C(=O)C(OC)=C(Nc2ccccc2)C1=O	.	-17.2%	.	.	20.5%[57 µM]	.
CSc1ccc(CNC(=O)Cn2nc(N3CCN(c4ccccc4)CC3)ccc2=O)cc1	-12.9%	-4.5%	-3.2%[59 µM]	7.9%	21.9%	.
CCCNC(=S)N(Cc1ccccc1)Cc1nc2ccccc2c(=O)[nH]1	-6.7%	-17.0%	7.08µM*	-2.7%	9.0%	-1.2%
CC1(CC(=O)Nc2ccccc2)NC(=S)N(c2ccccc2)N1 (stereo unspecified)	?	5.62µM*	?	8.2%	-7.3%	?
Cc1noc(/C=C/c2ccco2)c1S(=O)(=O)N1CCC(C(=O)N(C)Cc2ccccc2)CC1	-28.8%	-22.4%	?	3.9%	-15.5%	44.7µM*
CCOc1ccccc1NC(=O)CSc1nnc(-c2ccccn2)n1Cc1ccco1	?	?	-50.9%	-1.0%	15.1%	-22.4%
CCOC(=O)C1=NNC(C(=O)c2ccc(C)cc2)C1c1ccc(C)cc1 (stereo unspecified)	-2.5%	-18.8%[57.1 µM]	79.4µM*	5.6%	-11.9%	?
CCCCOC(=O)C1CCCC(C(=O)OCCCC)N1 (stereo unspecified)	-1.1%	-30.7%	50.1µM*	-5.7%	37.7%	15.6%

Screens (PubChem)
